Bioassay records deposited in PubChem by National Center for Advancing Translational Sciences (NCATS).
Hits are enriched below; roughly 0.43% of the tested compounds scored in any of these assays.
Menin MLL FP TR = inhibitors of human menin-MLL interaction, mutant MLL peptide; O00255; Menin + Texas Red MLL mutant peptide, fluorescence polarization; Potency, µM (top dose mostly 61.6 µM), for the others: at the highest dose FP activity change, negative = inhibition, hits mostly inhibitors; 0.23% of 270,000 active; AID 1768; active = well fitted inhibition curve with a large enough effect in the polarisation, with a control signal flat, not every such curve was filed as active; inconclusive = small, poorly fitted or top-dose-only effect, or effect the other way, or a change in a side signal; inactive = no such curve, though single readings can be large or run the other way; the % refers to the polarisation; also: potency is read from the fitted curve at half-maximal effect; % of control where 0% means no effect
Tb PFK inh-1 = blocks T. brucei phosphofructokinase | Potency, µM (titrated, usually from 57.5 µM), inactives show top-dose activity, negative = inhibition, hits mostly inhibitors | 0.17% of 330,000 active | T. brucei PFK, ADP-Glo luminescence | AID 485367 | O15648;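 also: potency is read from the fitted curve at half-maximal effect; 0% = uninhibited 1x PFK enzyme wells and -100% = no-enzyme wells; nearly all actives have a fitted effect of over 60% in size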
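Luminescent ADP detection (ADP-Glo, two-step: ATP depletion then ADP-to-ATP conversion for luciferase) reported PFK activity after 45 min room-temperature reaction of 1.25 nM enzyme with 0.5 mM F6P and 0.1 mM ATP at pH 8.0.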
MLL CXXC-DNA inh = blocks binding of human MLL CXXC domain to DNA; Q03164; MLL-CXXC / FITC-HOXA9 DNA fluorescence polarization; Potency, µM (series often up to 115 µM), for inactives: top-dose activity change, negative = inhibition, most hits filed as inhibitors; 0.037% of 290,000 active; AID 2662; active = well fitted inhibition curve with a large enough effect in the polarisation, with a control signal flat, not every such curve was filed as active; inconclusive = small, poorly fitted or top-dose-only effect, or effect the other way, or a change in a side signal; inactive = no such curve, though single readings can be large or run the other way; the % refers to the polarisation; also: potency is read from the fitted curve at half-maximal effect
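Purified MLL-CXXC (added from a 7 uM solution) was preincubated 5 min at ambient with pinned compounds in 50 mM Tris-HCl pH 7.5, 50 mM NaCl, 1 mM DTT, 0.05% BSA. Fluorescein-labeled HOX-A9 DNA (50 nM solution) followed, 30 min, then polarization read.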
Menin MLL FP FL = displaces fluorescein MLL peptide from human menin; FP activity change, % at 61.4 µM; 290,000 tested, under 10 active; AID 1766; Fluorescence polarization, fluorescein-MLL peptide displacement from menin; active = well fitted curve in the direction sought with a large enough effect in the polarisation, not every such curve was filed as active; inconclusive = small, poorly fitted or top-dose-only effect, or effect the other way, or a change in a side signal; inactive = no such curve, though single readings can be large or run the other way; the % refers to the polarisation; also: % of control where 0% means no effect
GoLoco inh red = blocks human Gai1 binding to RGS12 GoLoco peptide, red readout | AID 880 | 0.44% of 230,000 active | P63096 | Potency, µM (highest dose often 61.6 µM), inactives show at the highest dose activity, negative = inhibition, usual class: inhibitors | Gai1:RGS12 GoLoco peptide FP, rhodamine, 10 min; active = well fitted inhibition curve with a large enough effect, not every such curve was filed as active; inactive = no such curve, though single readings can be large or run the other way; also: potency is read from the fitted curve at half-maximal effect; % is scaled to controls: 0 for no effect and ±100 for the full control effect; nearly all actives have a fitted effect of over 30% in size
TbPFK ATP = inhibits T. brucei PFK measured by ATP depletion. Potency, µM (series often up to 57.5 µM), for inactives: at the highest dose inhibition. shares compounds with Tb PFK inh-1. AID 504636. 47% of 1,100 active. Tb PFK enzyme, ATP depletion, Kinase-Glo Plus luminescence; calls by dose curve; also: potency is read from the fitted curve at half-maximal effect; nearly all actives have a fitted effect of over 60% in size
Tb PFK inh-2 = T. brucei PFK enzyme inhibition, hit validation. purified T. brucei PFK, ADP-Glo luminescence, 45 min. shares compounds with Tb PFK inh-1. Potency, µM (doses to about 57.5 µM), inactives show at the top dose activity change, negative = inhibition, hits mostly inhibitors. AID 504637. 41% of 1,100 active;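 also: potency is read from the fitted curve at half-maximal effect; plate controls were full PFK enzyme control for no effect and no enzyme control for full effect; nearly all actives have a fitted effect of over 60% in size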
* hit, by the source's call; ? = inconclusive; . = no result given; [ ] = dose if it differs, or a comment. Unless noted, calls follow the shape of the dose curve; as a rule, active = well fitted inhibition curve with a large enough effect; inconclusive = small, poorly fitted or top-dose-only effect, or effect the other way; inactive = flat fitted curve, though single readings scatter.

SMILES | Menin MLL FP TR | Tb PFK inh-1 | MLL CXXC-DNA inh | Menin MLL FP FL | GoLoco inh red | TbPFK ATP | Tb PFK inh-2
CN(NC1OC(=O)c2ccccc21)c1ccc(Cl)cc1[N+](=O)[O-] (configuration not stated) | . | -1% | -8% | 3 | 9% | . | .
COC(=O)c1c(C(=O)OC)c2ccccn2c1C(=O)c1ccccc1 | -10% | 1% | 5% | -1 | . | . | .
NCC(=O)N[C@@H](CCCN=C(N)N)C(=O)NCC(=O)N[C@@H](CC(=O)O)C(=O)N[C@@H](CO)C(=O)N1CCC[C@H]1C(=O)O | 16% | . | . | 1 | . | . | .
Cc1ccc(-c2cc(C(=O)N/N=C/C(Br)=C/c3ccccc3)n[nH]2)o1 | 14% | ? | 40% | -1 | 5% | -20% | ?
CC(=O)c1c(C)nc(-c2ccc(Cl)cc2)nc1N=CN(C)C | ? | 2.7µM* | 0% | -7 | 91% | 9.5µM* | 12µM*
O=C(Nc1nnc(-c2ccccc2)s1)c1ccccc1O | ? | ? | 42% | 0 | . | -28% | ?
O=C(NCc1cccc(Cl)c1)c1cc(COc2ccc3ncccc3c2)on1 | 21% | 15µM* | 1% | 5 | 17% | 12µM* | 13µM*
CC(C)(C)CC(=O)Nc1cc(S(=O)(=O)N2CCOCC2)ccc1N1CCCC1 | . | ? | 1% | 8 | 10% | -32% | ?
CCOCC | -3% | . | . | -1 | . | . | .
Nc1nc2ccccc2n1Cc1ccc(Cl)c(Cl)c1 | -1% | ? | 40% | -5 | . | 13µM* | ?
Cc1cc(NS(=O)(=O)c2ccc(NC(=O)Nc3ccccc3)cc2)no1 | 11% | -4% | 1% | 7 | 10% | . | .
O=C1OC(/C(=C\Nc2cc(Cl)ccc2O)[N+](=O)[O-])c2ccccc21 (configuration not stated) | 22% | ? | -9% | 4 | 13% | 3% | -13%
NS(=O)(=O)c1ccc(NC(=S)NCc2cccc(Cl)c2)cc1 | 25% | ? | -3% | 4 | . | 1.5µM* | 2.4µM*
O=C(Nc1ccc(Cl)c([N+](=O)[O-])c1)c1ccncc1 | 12% | ? | 10% | 1 | 3% | ? | ?
O=C1CCCC2=C1Sc1ccc(Cl)cc1N2 | . | -1% | ? | ? | -1% | . | .
Cc1cc(C)nc(NS(=O)(=O)c2ccc(NC(=O)c3cc(=O)c4ccccc4o3)cc2)n1 | . | ? | -12% | . | . | -27% | ?
CC1=C(C)C(=O)C(C(CCCCCC(=O)O)c2ccccc2)=C(C)C1=O (configuration not stated) | -4% | . | 2% | 3 | . | . | .
COc1ccc(NCC(=O)Nc2ccc(C#N)cc2)cc1Cl | ? | -3% | -2% | 0 | 13% | . | .
O=C1CC(=O)N(Cc2ccco2)C(=S)N1 | 49% | 21µM* | 7% | ? | 208% | 24µM* | ?
Cc1ccnc(NS(=O)(=O)c2ccc(NC(=O)Cc3ccc(Br)cc3)cc2)n1 | 36% | ? | 6% | 3 | . | 21µM* | ?
Cc1cc(NS(=O)(=O)c2ccc(NC(=O)COc3ccc(Cl)cc3)cc2)no1 | -10% | 5.4µM* | 2% | 5 | 10% | 1.7µM* | 3.8µM*
CCc1nnc(NS(=O)(=O)c2ccc(NC(=O)Nc3ccc(OC)cc3)cc2)s1 | ? | ? | -27% | -1 | . | . | .
O=C(O)c1cccc(-n2cccc2/C=C2\NC(=O)N(Cc3ccc(F)cc3)C2=O)c1 | ? | -5% | 3% | 12 | 13% | . | .
CC(C)C[C@H](NC(=O)[C@H](CC(C)C)NC(=O)[C@H](Cc1ccc(O)cc1)NC(=O)CNC(=O)[C@H](C)NC(=O)[C@H](CO)NC(=O)[C@H](CC(N)=O)NC(=O)[C@H](CC(C)C)NC(=O)[C@@H](NC(=O)[C@H](Cc1c[nH]c2ccccc12)NC(=O)CN)[C@@H](C)O)C(=O)NCC(=O)N1CCC[C@H]1C(=O)N1CCC[C@H]1C(=O)N1CCC[C@H]1C(=O)NCC(=O)N[C@@H](Cc1ccccc1)C(=O)N[C@@H](CO)C(=O)N1CCC[C@H]1C(=O)N[C@@H](Cc1ccccc1)C(=O)N[C@@H](CCCNC(=N)N)C(N)=O | -3% | . | . | -9 | . | . | .
O=C(Cc1ccc(Cl)c(Cl)c1)Nc1ccc(S(=O)(=O)Nc2ncccn2)cc1 | 16% | 2.4µM* | 13% | 7 | . | 0.85µM* | 1.9µM*
SMILES | Menin MLL FP TR | Tb PFK inh-1 | MLL CXXC-DNA inh | Menin MLL FP FL | GoLoco inh red | TbPFK ATP | Tb PFK inh-2
COC(=O)C1=C(C(=O)OC)[C@@H]2N(C)c3ccccc3[C@@]23C[C@@H](CO)N(C(=O)c2cc(C)oc2C)C3=N1 | ? | . | . | -2[11.7 µM] | 8%[14.2 µM] | . | .
O=C(/C=C/c1ccc(I)cc1)c1ccc(B(O)O)cc1 | 6% | . | . | 2 | . | . | .
COc1ccc(NC(=O)CNc2cccc(C#N)c2)cc1Cl | 12% | ? | 2% | 0 | -11% | ? | ?
Cc1ccc(-c2c[n+](Cc3cccc(Cl)c3)c3n2CCC3)cc1 | . | ? | 5% | -2 | 10% | ? | ?
CN(CC(=O)Nc1ccc(Cl)cc1)C(=O)CNC(=O)Cc1cccc2ccccc12 | . | -9% | . | . | . | . | .
O=C1C2[C@@H](c3ccccc3)N[C@@H](c3ccccc3)C1[C@H](c1ccccc1)N[C@H]2c1ccccc1 | . | . | . | . | 6%[14.2 µM] | . | .
CCc1ccc(N2C(=O)NC(=O)/C(=C\C=C\c3ccco3)C2=O)cc1 | . | ? | -1% | ? | 88% | ? | ?
NCc1ccccc1COc1ccccc1 | -3% | 24µM* | 7% | -1 | 5% | ? | ?
CSc1nc(-c2ccccc2)nc(N)c1C(C)=O | -10% | -6% | 18% | 3 | -39% | . | .
Cc1ccc(-c2ccc(C3C(C#N)=C(N)Oc4n[nH]c(C)c43)o2)cc1 (configuration not stated) | ? | ? | -4% | ? | -3% | ? | -17%
N=c1sc2ccccc2n1CCS (tested in a mixture with another compound) | . | . | . | . | 8%[14.2 µM] | . | .
C[C@@H](CO)NC(=O)[C@@H]1C=C2c3cccc4[nH]cc(c34)C[C@H]2N(C)C1 | -14%[24.8 µM] | . | . | ? | -14% | . | .
